Only some compounds are listed: those with a hit (about 1.5% of all), similar ones and a draw of the others.
RECQ1 helicase: qHTS Assay for Inhibitors of RecQ-Like Dna Helicase 1 (RECQ1) | ATP-dependent DNA helicase Q1 (Homo sapiens), P46063 | RECQ1 DNA unwinding, red fluorescence kinetic read | Potency, µM (series often up to 57.3 µM), for the others: at the top dose activity, negative = inhibition, actives largely listed as inhibitors | 0.54% of 240,000 active;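 further: potency means the concentration at half of the fitted maximal effect; plate controls were vehicle for no effect and no enzyme for full effect; nearly all actives have a fitted effect of over 30% in size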
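50 nM RECQ1T1 preincubated 15 min with compound in Tris pH 8.0 buffer with MgCl2, DTT, Tween-20 and 2.5 ug/ml poly(dI-dC); started with 200 nM TAMRA/BHQ-2 forked duplex and 2 mM ATP. Unwinding read as fluorescence (525/598 nm), two reads 2 h apart.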
BLM helicase inh: qHTS Assay for Inhibitors of Bloom's syndrome helicase (BLM); RecQ-like DNA helicase BLM (Homo sapiens), P54132; recombinant BLM DNA unwinding, fluorescence dequenching; Potency, µM (doses to about 56.1 µM), for the others: top-dose activity change, negative = inhibition, actives largely listed as inhibitors; 0.2% of 350,000 active;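 further: potency means the concentration at half of the fitted maximal effect; plate controls were vehicle for no effect and no enzyme for full effect; nearly all actives have a fitted effect of over 35% in size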
FEN1 inh-1: qHTS Assay for the Inhibitors of Human Flap endonuclease 1 (FEN1); P39748; 0.35% of 390,000 active; Recombinant FEN1 flap cleavage, fluorescence, 15 min; Potency, µM (top dose mostly 114 µM), for inactives: at the top dose activity change, negative = inhibition, usual class: inhibitors; further: potency means the concentration at half of the fitted maximal effect; on the % scale 0 is the no-effect control and ±100 the full control effect; nearly all actives have a fitted effect of over 65% in size
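FEN1 at 10 nM, compound pretreatment for 15 min (room temperature), 50 nM final substrate to initiate; endpoint reads at 0 and 15 min; DMSO-only plates used as vehicle background.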
PI5P4Ka inh: qHTS for Inhibitors of phosphatidylinositol 5-phosphate 4-kinase (PI5P4K); 1.2% of 330,000 active; Phosphatidylinositol 5-phosphate 4-kinase type-2 alpha (Homo sapiens), P48426; max response, %; PI5P4Kalpha enzyme, ADP-Glo luminescence, 60 min; stronger effect = lower value; active means max response of -50% or lower; inconclusive means between -30% and -50%; inactive means -30% or higher; further: value at the top dose of about 77 µM; on the % scale 0 is the no-effect control and ±100 the full control effect
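Controls without substrate or without enzyme flank wells where PI5P4Kalpha converts substrate using 5 microM ATP (final). Incubation lasts 60 minutes at room temperature; ADP formed is read by ADP-Glo luminescence.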
APE1 inh: qHTS Assay for Inhibitors of the Human Apurinic/apyrimidinic Endonuclease 1 (APE1); Potency, µM (series often up to 65.8 µM), inactives show top-dose activity change, negative = inhibition, actives largely listed as inhibitors; recombinant APE1, TAMRA/BHQ-2 abasic DNA cleavage fluorescence; 0.35% of 350,000 active;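 further: potency means the concentration at half of the fitted maximal effect; plate controls were vehicle for no effect and reference inhibitor for full effect; nearly all actives have a fitted effect of over 55% in size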
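Compound pre-exposure to 0.75 nM APE1, 15 min at ambient temperature. Reaction initiated with 50 nM TAMRA/BHQ-2 THF substrate, read immediately in kinetic mode, 525 nm excitation, 598 nm emission.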
GCN5L2 inh: qHTS Assay for Inhibitors of GCN5L2; Histone acetyltransferase KAT2A (Homo sapiens), Q92830; Potency, µM (doses to about 58.9 µM), inactives show top-dose activity change, negative = inhibition, actives largely listed as inhibitors; 0.21% of 390,000 active; GCN5L2 HAT assay, ThioGlo1 CoA-SH fluorescence; further: potency means the concentration at half of the fitted maximal effect; on the % scale 0 is the no-effect control and ±100 the full control effect
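GCN5L2 (20nM final) in 50mM HEPES, 0.1mM EDTA pH 7.5, 0.01% Tween-20 was preincubated 15 min at room temperature with compound, then given ThioGlo1 (50uM), H3(1-25) peptide (75uM) and acetyl-CoA (70uM); CoA-thiol fluorescence (Ex340/Em540) was read at 0 and 20 min.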
FEN1 inh-2: qHTS Assay for the Inhibitors of FEN1: Confirmatory Assay for Cherry-picked Compounds. shares compounds with FEN1 inh-1. FEN1 flap cleavage, TAMRA/BHQ2 fluorogenic DNA substrate. Potency, µM, actives largely listed as inhibitors. 79% of 880 active. AID 720498, 2013; further: potency means the concentration at half of the fitted maximal effect; nearly all actives have a fitted effect of over 60% in size
* marks the source's active call; other numbers are inactive results; i = inactive; ? = inconclusive; · = no result shown. Unless noted, the call rests on the fitted dose curve; in most records, active means well fitted curve in the direction sought with a large enough effect; inconclusive means small, poorly fitted or top-dose-only effect, or another doubt; inactive means no such curve, though single readings can be large; an effect the other way counts as inactive or inconclusive.

SMILES	RECQ1 helicase	BLM helicase inh	FEN1 inh-1	PI5P4Ka inh	APE1 inh	GCN5L2 inh	FEN1 inh-2
CSC1SCC2C(=O)N(C)C(C(C)C)C(=O)OCC(NC(=O)c3cnc4ccccc4n3)C(=O)NC(C)C(=O)N(C)C1C(=O)N(C)C(C(C)C)C(=O)OCC(NC(=O)c1cnc3ccccc3n1)C(=O)NC(C)C(=O)N2C (stereo not drawn)	·	·	0.562µM*	?	·	·	0.601*
Cc1cccc(C)c1NC(=O)CN1C(=O)S/C(=C\c2cccn2-c2cccc(C(=O)O)c2)C1=O	-5.6%	-18.9%	50.1µM*	-69.3*	-10.7%	-11.8%	75.7*
COc1ccc(Nc2nc(-c3sc(N)nc3C)cs2)cc1	-2.5%	-3.3%	-7.9%	-21.2	-0.9%	-8.3%	·
CN(C)c1ccc(NC(=O)CSc2nc3ccsc3c(=O)n2CCCCCC(=O)O)cc1	·	2.3%	-19.6%	·	·	-5.9%	·
O=C(NC1CCCCC1)C(c1ccncc1)n1c(=O)c(-c2ccccc2)nc2ccccc21 (stereo not drawn)	·	·	·	-0.7	·	·	·
Cc1ccc(S(=O)(=O)N2CCN(c3nc(-c4cncn4C)nc4ccccc34)CC2)cc1	·	·	1.3%	·	·	·	·
CCOC(=O)C1=C(C)N(CCCCCC(=O)O)C(=O)NC1c1cccc([N+](=O)[O-])c1 (stereo not drawn)	·	-3.7%	-2.9%	-14.8	17.2%	-5.1%	·
COC(=O)c1ccc(NC(=O)c2ccc(NC(=O)c3ccco3)cc2)cc1	·	-10.9%	?	-17.0	-20.8%	?	?
COc1ccc(S(=O)(=O)Nc2cc(SCC(=O)O)c(O)c3ccccc23)cc1	·	-20.8%	?	-51.2*	25.9%	72.7%	67.5*
Cc1ccc(-c2ccc(CN3C(C)C(=O)N(Cc4cn(Cc5ccco5)nn4)CCS3(=O)=O)cc2)cc1 (stereo not drawn)	·	·	·	-0.5	·	·	·
COc1ccc(NC(=S)Nc2ccc3nc(C)c(C)nc3c2)cc1	i	-7.3%	3.2%	-0.2	-7.5%	-15.8%	·
COc1ccc(CCNC(=O)COC(=O)c2ccc([N+](=O)[O-])o2)cc1	·	·	?	-8.5	-23.9%	-2.2%	16.9*
CN1CCCC1CCNc1ccc2sc3ccccc3c(=O)c2c1 (stereo not drawn)	·	·	39.8µM*	0.7	·	·	37.9*
COc1ccc([C@H]2OCC3C2CO[C@@H]3c2ccc(OC)c(OC)c2)cc1OC (stereo partly drawn)	-11.8%	2.6%	·	·	-7.9%	10.7%	·
O=C(Nc1ccccc1-c1cn2c(CN3CCNCC3)csc2n1)c1cnc2ccccc2n1	·	·	28.2µM*	·	·	·	23.9*
O=c1c2ccccc2oc2ccc(NCCCn3ccnc3)cc12	·	-11.0%	?	-0.7	-4.9%	-11.9%	·
COc1ccc(C2=Nn3c(nnc3-c3ccccc3Cl)SC2)cc1O[C@H]1CCOC1	·	·	·	·	-8.5%	·	·
CC(=O)N1C(=O)c2cccc3cccc(c23)C(=O)N1C(C)=O	-4.1%	0.9%	-0.2%	3.2	-2.2%	-2.2%	·
O=C(CN1C(=O)N/C(=C\c2cccn2-c2cccc(C(=O)O)c2)C1=O)Nc1ccc(Cl)cc1	·	·	·	·	·	·	60.1*
COc1ccccc1C1c2c(ncn(-c3ccccc3)c2=N)Oc2ccc3ccccc3c21 (stereo not drawn)	·	·	·	·	·	·	10.7*
CCN(CC)CCNC(=O)c1cc2c(-c3cccc(OC)c3)nn(C)c2s1	·	123.4%	?	-4.4	-31.1%	-14.7%	37.9*
O=S(=O)(Nc1nccs1)c1ccc(Nc2nnc(-c3ccccc3)c3ccccc23)cc1	0.0%	-24.0%	89.1µM*	?	1.7%	7.2%	?
O=C1NC(=S)S/C1=C\c1cc(Cl)cc(Cl)c1O	·	·	?	-58.1*	·	·	84.9*
CC(=O)c1ccc([N+](C)(C)C)cc1	·	·	1.4%	·	·	·	·
O=C(c1ccc2c3c(cccc13)C(=O)N(O)C2=O)N1CCCCC1	-3.7%	2.8%	11.2µM*	5.1	-2.5%	-4.7%	3.01*
SMILES	RECQ1 helicase	BLM helicase inh	FEN1 inh-1	PI5P4Ka inh	APE1 inh	GCN5L2 inh	FEN1 inh-2
O=C(COC(=O)c1ccc([N+](=O)[O-])o1)Nc1cccc(S(=O)(=O)N2CCCCC2)c1	i	-1.8%	?	-10.7	-9.1%	-11.9%	30.1*
N#C/C(=C\c1ccc(-c2cc(Cl)ccc2Cl)o1)C(=O)Nc1cccc2ncccc12	·	·	?	·	·	-16.9%	·
CCNC(=S)N1CCc2ccccc2C1	-5.8%	-3.6%	9.6%	-0.7	8.2%	11.8%	·
O=C1COc2ccc(C(=O)COC(=O)/C=C/c3ccc(Br)o3)cc2N1	·	·	?	-79.7*	?	-23.0%	?
CCN1CCN(c2cc(C)c3cc(NC(=O)c4cc(OC)c(OC)c(OC)c4)ccc3n2)CC1	·	1.2%	-33.5%	·	·	-13.2%	·
O=C(O)c1ccc(-n2cccc2/C=C2\SC(=O)N(Cc3ccc(Cl)cc3)C2=O)cc1	·	·	·	·	·	·	75.7*
Nc1ccc2nc(-c3ccc(N)c(Cl)c3)[nH]c2c1	-21.7%	-20.9%	50.1µM*	-62.7*	?	?	21.3*
O=C(O)CCCNc1cc(N2CCN(C(=O)c3ccco3)CC2)c2noc3c2c1C(=O)c1ccccc1-3	·	-29.1%	?	?	?	-8.4%	26.9*
O=C(O)c1ccccc1NS(=O)(=O)c1ccc(NN=Cc2ccccc2F)c([N+](=O)[O-])c1	·	·	?	?	?	?	75.7*
c1ccc2c(c1)Cc1cc3ccccc3nc1-2	-4.1%	-3.9%	?	0.3	?	-0.1%	30.1*
COC(=O)c1cn(C)c2ccc(S(=O)(=O)N3CCOCC3)cc2c1=O	-2.0%	0.3%	1.7%	1.4	0.2%	-6.5%	·
O=C1SC(Nc2ccccc2)C(=O)N1c1ccccc1 (stereo not drawn)	·	·	-2.4%	·	·	·	·
COc1cccc2c1C(=O)c1c(O)c3c(c(O)c1C2=O)C[C@](O)(C(C)=O)C[C@H]3O[C@@H]1C[C@@H](N)[C@@H](O)[C@@H](C)O1	·	·	?	-2.2	21.2µM*	-1.5%	37.9*
CC(C)=CCC/C(C)=C/COc1c2ccoc2cc2oc(=O)ccc12	·	·	0.6%	·	·	·	·
O=C1NN(c2ccc(Cl)cc2)C(=O)/C1=C\c1ccc(-c2cccc(C(=O)O)c2)o1	?	-25.6%	50.1µM*	-69.2*	7.94µM*	-27.3%	67.5*
CC(=O)c1cccc(NC(=O)c2ccc([N+](=O)[O-])o2)c1	·	·	-1.3%	1.8	·	·	42.6*
O=C1C=CC(=O)N1c1ccccc1N1C(=O)C=CC1=O	·	·	?	-88.9*	·	·	?
